Compound activity deposited in PubChem by several laboratories.
RN4220 kill = growth inhibition of S. aureus RN4220, primary screen, OD600. 16 h. inhibition, % (test concentration not listed). 330,000 compounds, 0.33% hits. AID 1259311, 2017; in the data active = inhibition above about 85%
BJeLR viability = MLPCN primary cell-based screen for lethality selective to Ras in HRASV12 cells | 300,000 compounds, 0.17% hits | inhibition, % (no concentration beside the values) | BJeLR (HRASV12) viability, CellTiter-Glo ATP luminescence, 48 h; in the data active = inhibition above about 50%
MazF activator = activators of E. coli MazEF toxin-antitoxin RNase, primary screen, biochemical, fluorescence, uHTS; 350,000 compounds, 0.32% hits; Endoribonuclease toxin MazF (Escherichia coli (strain K12)), P0AE70; activation, % at 20 µM; FAM/BHQ RNA-DNA oligo cleavage fluorescence, 5 h; in the data active = activation above about 50%
Target sequence (P0AE70 whole entry, looked up): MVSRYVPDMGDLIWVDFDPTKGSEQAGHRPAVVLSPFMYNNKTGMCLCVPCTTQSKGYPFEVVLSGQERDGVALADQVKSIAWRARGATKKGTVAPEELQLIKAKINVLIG
ugtP null kill = growth inhibition of ugtP-null S. aureus, primary screen, RN4220 ugtP deletion, OD600; 16 h; growth inhibition, % (test concentration not listed); 330,000 compounds, 0.54% hits; AID 1259309, 2017; in the data active = growth inhibition above about 68%
SSB-PriA inh = inhibitors of Klebsiella pneumoniae PriA binding to SSB C-terminal tail, primary screen, biochemical, AlphaScreen. PriA–SSB C-terminal tail interaction (Klebsiella pneumoniae). AlphaScreen SSBct-PriA binding, biotinylated peptide. inhibition, % at 33 µM. 430,000 compounds, 0.6% hits. AID 1272365, 2023; in the data active = inhibition mostly above about 37%, no sharp cut-off; inactive = mostly below about 20%
Each line names hits and unclear results; the compound was inactive in the other large screens; ! = not confirmed by another sample. An excerpt weighted towards active compounds, which were near 1.2% of everything screened.

Cc1ccc(C)c(C(C)NC(=O)c2ccccc2Br)c1 (stereo unspecified)	none
CC(=O)Nc1ccc(S(=O)(=O)c2ccc([N+](=O)[O-])cc2)cc1	RN4220 kill 97
COc1cc(OC)cc(C(=O)N(CCCn2ccnc2)c2nc3cc(C)cc(C)c3s2)c1	SSB-PriA inh 40 (no result: RN4220 kill, BJeLR viability, MazF activator, ugtP null kill)
O=C(NC1CCC(Oc2ncccn2)CC1)c1ccc(Cl)s1 (stereo unspecified)	none (no result: RN4220 kill, BJeLR viability, MazF activator, ugtP null kill)
N#Cc1nc(-c2ccccc2Cl)oc1N1CCCCC1	SSB-PriA inh 48
O=c1cc(-c2ccccc2)nc(SCc2nc(-c3ccc4c(c3)OCO4)no2)[nH]1	none (no result: RN4220 kill, BJeLR viability, MazF activator, ugtP null kill)
COCCCn1c(=O)c2ccccc2n(Cc2nc(-c3cccc(C)c3)no2)c1=O	none (no result: RN4220 kill, BJeLR viability, MazF activator, ugtP null kill)
Cc1cc(C)cc(C(=O)Nc2nnc(N=Cc3ccc(Br)s3)s2)c1	SSB-PriA inh 71 (no result: RN4220 kill, BJeLR viability, MazF activator, ugtP null kill)
O=C(NCCc1ccccc1)C(=O)NCC[C@H](O)c1ccco1	none (no result: RN4220 kill, BJeLR viability, MazF activator, ugtP null kill)
CN(CC(=O)Nc1cccc(F)c1)C(=O)c1ccc(N2CCCC2)c([N+](=O)[O-])c1	none
Cc1ccc(-c2nc3n(n2)Cc2ccccc2-3)cc1	none
CC(NC(=O)c1cccs1)C(=O)Nc1nc(-c2ccccn2)cs1 (stereo unspecified)	SSB-PriA inh 103 (no result: RN4220 kill, BJeLR viability, MazF activator, ugtP null kill)
COC1(CNS(=O)(=O)CC23CCC(CC2=O)C3(C)C)CCSC1 (stereo unspecified)	SSB-PriA inh 40 (no result: RN4220 kill, BJeLR viability, MazF activator, ugtP null kill)
Cc1cccc(/C=N/NC(=O)c2cc(Br)ccc2OCc2ccccc2)n1	MazF activator 125 (no result: RN4220 kill, ugtP null kill, SSB-PriA inh)
CCn1ccnc1CN(C)Cc1cn(-c2cccc(C)c2)nc1-c1cccc(F)c1	none
COc1cc(NS(=O)(=O)c2ccc(Nc3nc(-c4ccccn4)cs3)cc2)nc(OC)n1	ugtP null kill 90
O=C(NC(=S)Nc1ccc2[nH]c(=O)[nH]c2c1)c1cccc(F)c1	none
Cc1onc(-c2ccccc2Cl)c1C(=O)NCCn1ncccc1=O	none (no result: RN4220 kill, BJeLR viability, MazF activator, ugtP null kill)
O=C(NNC(=S)Nc1ccc(Br)cc1)c1ccc(N2CCOCC2)c([N+](=O)[O-])c1	none
[O-][N+]1=c2ccc(Nc3ccccc3)cc2=NC12CCCCC2	SSB-PriA inh 57
CCOC(=O)C1C(=O)C=C(/C=C/c2ccc(N(C)C)cc2)CC1c1ccccc1 (stereo unspecified)	MazF activator 106 (no result: RN4220 kill, ugtP null kill)
C=C1C(=O)C=C2CN(C(=O)c3ccccc3)[C@@](Cc3ccc(F)cc3)(C(=O)OC)[C@@H]12	BJeLR viability 107 (no result: RN4220 kill, ugtP null kill)
Cc1ccc(Nc2c(O)nc[nH]c2=O)cc1	none (no result: BJeLR viability)
CN(C)CCCN(C(=O)c1ccc(S(=O)(=O)N(C)Cc2ccccc2)cc1)c1nc2cc3c(cc2s1)OCO3	SSB-PriA inh 40!
COc1ccccc1-c1nc(C#N)c(N2CCC(Cc3ccccc3)CC2)o1	none
CC(=O)c1ccccc1OCCCN1CCCCC1	none
Cc1cccc(N2C(=O)c3cccc4c(N)ccc(c34)C2=O)c1	none (no result: RN4220 kill, ugtP null kill)
CCCCCc1ccc(OCCC[n+]2ccccc2)c(CCCCC)c1	RN4220 kill 99, ugtP null kill 100
OCCC1CN(Cc2cccn2-c2ccccn2)CCN1Cc1ccccc1 (stereo unspecified)	MazF activator 598
CCn1nc(C)c(Br)c1C(=O)Sc1ccccc1Cl	ugtP null kill 87
O=C(OCC(=O)N(CCc1ccccc1)Cc1ccccc1)c1ccccc1O	none
CC(=O)O[C@H]1CC[C@]2(C)C3CC[C@@]4(C)C(C[C@@H](O)[C@@H]4O)C3[C@@H](OC(C)=O)C[C@H]2C1 (stereo partly specified)	none (no result: RN4220 kill, BJeLR viability, ugtP null kill, SSB-PriA inh)
O=C(CSc1ncc(-c2ccc(Cl)c(Cl)c2)n1-c1ccc(OC(F)F)cc1)N1CCCC1	SSB-PriA inh 38 (no result: RN4220 kill, BJeLR viability, MazF activator, ugtP null kill)
COc1ccc(-c2nc(C#N)c(N3CCN(C)CC3)o2)cc1	SSB-PriA inh 54 (no result: RN4220 kill, BJeLR viability, MazF activator, ugtP null kill)
CN(C)CCN(C(=O)c1cccc2ccccc12)c1nc2cc3c(cc2s1)OCO3	SSB-PriA inh 47
CC[C@@H](C)[C@@H]1CN([C@@H](CN2CCC[C@H]2CN2C(N)=NC[C@H]2CC(C)C)C(C)C)C(=N)N1CCCC1CCCC1	RN4220 kill 100, ugtP null kill 101 (no result: BJeLR viability)
CC[C@@]1(O)C(=O)OCc2c1cc1n(c2=O)Cc2cc3ccccc3nc2-1	BJeLR viability 91 (no result: RN4220 kill, MazF activator, ugtP null kill, SSB-PriA inh)
CC(C)c1nc(SCc2ccccn2)c2c(=O)n(C)c(=O)n(C)c2n1	none
O=C(c1cncc(Br)c1)N1CCN(S(=O)(=O)c2ccccc2C(F)(F)F)CC1	none
O=Cc1cc2ccccc2nc1SCc1ccc(Cl)c(Cl)c1	BJeLR viability 55, ugtP null kill 99
COc1ccc(C2C(C(=O)c3cccs3)=C(O)C(=O)N2c2nnc(C)s2)cc1OC (stereo unspecified)	MazF activator 69
CC(C)C(=O)Nc1nc(-c2ccccn2)cs1	SSB-PriA inh 74 (no result: RN4220 kill, BJeLR viability, MazF activator, ugtP null kill)
O=C(Cc1ccc(Cl)cc1)c1c[nH]c(C(=O)NCc2cccnc2)c1	BJeLR viability 77.6
COc1ccc(S(=O)(=O)NCC2CCCN(C(=O)C=C(C)C)C2)cc1 (stereo unspecified)	none
COc1ccc(-c2cc3nc(-c4ccccc4)cc(N4CCC(O)CC4)n3n2)cc1	ugtP null kill 90
COc1ccccc1C1CC(=O)Nc2cc3c(cc21)OCCO3 (stereo unspecified)	none
Cc1ccc(NC(=S)NNC(=O)c2ccc(N3CCOCC3)c([N+](=O)[O-])c2)cc1Cl	SSB-PriA inh 38.4 (no result: RN4220 kill, ugtP null kill)
CC(=NNc1ccccn1)c1ccc(OC(F)F)cc1	ugtP null kill 93 (no result: BJeLR viability, MazF activator)
O=C(NCc1cccs1)c1nc2c(nnn2Cc2ccc(F)cc2)c(=O)[nH]1	none
Cc1onc(-c2ccccc2Cl)c1C(=O)NCCn1c(C)cc2ccccc21	SSB-PriA inh 87
O=C(NC(=S)Nc1ccc2c(c1)OCO2)c1ccc(Cl)cc1	ugtP null kill 88
O=C(Oc1c(CN2CCOCC2)cc(Cl)c2cccnc12)c1ccco1	SSB-PriA inh 101 (no result: RN4220 kill, BJeLR viability, MazF activator, ugtP null kill)
NC1=NCC(Cc2ccc(O)cc2)N1CCC12CC3CC(CC(C3)C1)C2 (stereo unspecified)	RN4220 kill 101!, ugtP null kill 101! (no result: BJeLR viability, MazF activator, SSB-PriA inh)
Cc1ccc2oc(C(=O)NCCC(c3ccccc3)c3ccccc3)cc2n1	none (no result: RN4220 kill, BJeLR viability, MazF activator, ugtP null kill)
Cc1cccc(OCC(=O)Nc2ccc(C(=O)NCc3cccnc3)cc2)c1	BJeLR viability 55.0 (no result: RN4220 kill, MazF activator, ugtP null kill, SSB-PriA inh)
CCN1C(=O)/C(=C2/SC(C)=C(C)N2CC)SC1=S	MazF activator 76
COc1ccc(/C=C/C(=O)Nc2ccc(OC)nc2)cc1	none
CCc1ccc(C(=O)NC(=S)Nc2ccc3c(c2)OCCO3)cc1	none
Cc1cc2ccccc2n1CCNC(=O)COc1ccccc1	SSB-PriA inh 49
